Test results as given in US20210230599, “STEM-LOOP COMPOSITIONS AND METHODS FOR INHIBITING INTERLEUKIN-8” (VITRISA THERAPEUTICS, INC., published 2021).

What follows are sequences tested against Interleukin-8 (IL8, CXCL8), C-terminal His-tagged (Homo sapiens, UniProt P10145 SEQ:1-72) (assay: competition; competition TR-FRET; G18C). Conditions: tags: C-terminal 6xHis (Sino Biological); ssRNA; 2'-F G, 2'-OMe A/C/U, 5' C6NH2, 3' idT.
Method: To better understand the sequence requirements and to confirm the stem structures of members of the Aptamer 3 family as determined from sequence covariation analysis from both the primary and secondary (degenerate) selections, a series of variants which included mutations and deletions to the predicted stems were synthesized and screened (Table 24). Activity of each of these variants were tested using a time resolved competition TR-FRET assay in which the labeled parent Aptamer 3 was competed with increasing concentrations of unlabeled variants for binding to IL8 (FIG. 14). Briefly, 2-fold dilutions of thermally equilibrated aptamers were made in TR-FRET Buffer (50 mM MOPS, pH 7.4, 125 mM NaCl, 5 mM KCl, 50 μM CHAPS, 0.1 mg/mL BSA, 1 mM CaCl₂, and 1 mM MgCl₂). 5 μL of aptamer or control solution was added to 5 μl mix of 10 nM C-terminal His-tagged-IL8, 60 nM ALEXA FLUOR® 647-labeled Aptamer, and 5 nM anti-His-Eu (Perkin Elmer) in a black wall low volume 384 well plate (Greiner). For control, 5 μl of 1000-fold excess of unlabeled parent aptamer or 5 μl TR-FRET buffer alone was added to the mix of ALEXA FLUOR® 647-labeled aptamer, His-IL8, and anti-His-Eu. The plate was covered with a plate seal and subsequently incubated in the dark for 1 hour at room temperature. The plate was read on a Biotek CYTATION™ 5 plate reader. […]

| Sequence | binding signal [fold worse than Aptamer 3] |
| --- | --- |
| UGAUGACGGUAGAUUACCGGUAGAGUGACCGCAUCU | > 10 |
